In PubChem BioAssay (Tox21):
Records with an inconclusive call do not appear. A call without a number means that no potency is given here. Unmarked numbers belong to inactive results. Active and inactive are the calls of the source. Calls follow the shape of the dose curve; as a rule, active = well fitted cell-killing curve with a large enough effect in the repeat runs; inconclusive = weak or mixed curves, or effect the other way; inactive = flat fitted curve, though single readings scatter.

Assay: qHTS assay to identify small molecule antagonists of the constitutive androstane receptor (CAR) signaling pathway - cell viability counter screen (AID 1224837); also: nearly all actives have a fitted effect of over 45% in size
Settings: HepG2-CYP2B6-hCAR viability, CellTiter-Fluor, 23 h, co-treated with 50 nM CITCO; series mostly up to 92.4 µM
Description: National Center for Advancing Translational Sciences [NCATS]
NIH Chemical Genomics Center [NCGC]
U.S. Environmental Protection Agency [EPA]
National Institutes of Environmental Health Sciences [NIEHS]
National Toxicology Program [NTP]
U.S. Food and Drug Administration [FDA]
The constitutive androstane receptor (CAR) is a nuclear receptor which regulates multiple drug metabolizing enzymes (DMEs) and transporters. Activating CAR will generally increase the transcription and subsequent translation of CYP2B6 and CYP3A4. These two DMEs represent about 50% of the drug metabolizing potential in the body. When CAR is deactivated, the metabolizing potential in the body will decrease, subsequently increasing the toxicity in the body or lowering the therapeutic potential of a pro-drug. Recently, there have also been studies performed indicating CARs role in energy metabolism and cancer therapy. Therefore, inhibiting CARs activity could have a potential effect on diabetes and cancer. Identifying environmental toxins and compounds which modulate CAR, through the use of the Tox21 10K compound collection, will be an important step in determining the toxicity and potential therapeutic effects these factors will have on the human body. To differentiate true CAR antagonists from cytotoxic substances, the assay is multiplexed with a cell viability assay.
Tox21 Assay Protocol Summary:
A double-stable (hCAR and CYP2B6-2.2kb) transfected cell line, derived from human hepatoma (HepG2) cells, was utilized for the duration of the quantitative high-throughput screens. The HepG2-CYP2B6-hCAR cells were dispensed at 2500 cells/4 uL/well in 1536-well white solid bottom plates using a Multidrop Combi. After the assay plates were incubated at 37 C/5% CO2 for 4 hrs, 23 nL of compounds at 15 concentrations (from 5-48 columns) or positive control (from 1 to 4 columns) were transferred to the assay plates using a Pintool station. One uL of CITCO (final concentration = 50 nM) was added, using a Flying Reagent Dispenser, inside each well. After a 23 hr incubation period at 37 C/5% CO2, 1 uL of CellTiter-Fluor reagent was added into each well of the assay plates using a Flying Reagent Dispenser. The fluorescence intensity in the plates was then measured using a ViewLux plate reader.
Potency is read from the fitted curve at half-maximal effect.

SMILES | Potency | activity change, negative = cytotoxicity
Nc1ccc([N+](=O)[O-])c(N)c1 | 47.3 µM (active) | 
CN(C)C(=O)CNC(=O)Cc1ccccc1 | inactive | 
O=S(=O)(O)c1cc(O)c2ccc(Nc3ccccc3)cc2c1 | inactive | 
CN=C(NC#N)Nc1ccc(C2=NNC(=O)CC2C)cc1 (stereo not given) | inactive | 
CC(=O)Nc1cccc(C)c1 | inactive | 
CC(=C(CCOC(=O)C(C)C)SSC(CCOC(=O)C(C)C)=C(C)N(C=O)Cc1cnc(C)nc1N)N(C=O)Cc1cnc(C)nc1N | inactive | 
C=C(C)C(=O)OCC(C)(C)COC(=O)C(=C)C | inactive | 
CCCCCCCCCCl | inactive | 
CC(CO)c1ccccc1 (stereo not given) | inactive | 
C[C@@H]1O[C@@H](O[C@@H]2[C@@H](O)[C@H](OCCc3ccc(O)c(O)c3)O[C@H](CO[C@@H]3O[C@H](CO)[C@@H](O)[C@H](O)[C@H]3O)[C@H]2OC(=O)/C=C/c2ccc(O)c(O)c2)[C@H](O)[C@H](O)[C@H]1O | inactive | 
CC(N)C(=O)OC(C)(C)Cc1ccc(Cl)cc1 (stereo not given) | inactive | 
CCCCOCCOC(=O)COc1nc(Cl)c(Cl)cc1Cl | inactive | 
CCCCCCCCC(=O)Cl | inactive | 
Cc1nc2n(c(=O)c1CCN1CCC(c3noc4cc(F)ccc34)CC1)CCC[C@H]2O |  | 1.56% [at 19 µM]
OCCCCC(O)CO (stereo not given) | inactive | 
CC(=O)NCCCCCC(=O)O | inactive | 
Cc1ccc2c(c1)OCC(=O)CO2 | inactive | 
CC(C)(C)c1n[nH]c(=S)n(N)c1=O | inactive | 
O=C(Nc1ccc(Cl)c(Cl)c1)C1CC1 | inactive | 
CCOc1cc(NC(C)=O)ccc1C(=O)OC | inactive | 

SMILES | Potency | activity change, negative = cytotoxicity
CCNC(=O)C1CC(C)CCC1C(C)C (stereo not given) | inactive | 
CN(C)c1ccc(C=O)cc1 | inactive | 
C[C@H](CCC(=O)O)[C@H]1CC[C@H]2[C@@H]3C(=O)C[C@@H]4CC(=O)CC[C@]4(C)[C@H]3CC(=O)[C@]12C | inactive | 
Cc1cccc(OCC(O)CNC(C)(C)C)c1C (stereo not given) | inactive | 
CCOC(=O)c1ncn2c1CN(C)C(=O)c1cc(F)ccc1-2 | inactive | 
CO[C@@H]1[C@@H](OC(N)=O)[C@@H](O)[C@H](Oc2ccc3c(O)c(NC(=O)c4ccc(O)c(CC=C(C)C)c4)c(=O)oc3c2C)OC1(C)C | inactive | 
CCOC(=O)c1ccc(OC(=O)CCCCCN=C(N)N)cc1 | inactive | 
CC(C)NCC(O)COc1ccc(COCCOC(C)C)cc1 (stereo not given) | inactive | 
O=C(OCC(COC(=O)c1cccnc1)(COC(=O)c1cccnc1)COC(=O)c1cccnc1)c1cccnc1 | inactive | 
CCCCNC1CC(C)(C)NC(C)(C)C1 | inactive | 
COCCc1ccc(OCC2CO2)cc1 (stereo not given) | inactive | 
O=C1CC(c2ccc(Cl)cc2)CC(=O)N1 | inactive | 
CC(CC=O)CCCC(C)(C)O (stereo not given) | inactive | 
CC[C@H](C)C(=O)O[C@H]1C[C@H](O)C=C2C=C[C@H](C)[C@H](CC[C@@H](O)C[C@@H](O)CC(=O)O)[C@H]21 | inactive | 
C=C(C)C(=O)OCCN(CC)CC | inactive | 
NC(CO)C(=O)NNCc1ccc(O)c(O)c1O (stereo not given) | inactive | 
CCc1ccc(C=O)cc1 | inactive | 
COc1ccc2c(c1)C(=O)N(CCc1ccc(S(=O)(=O)NC(=O)NC3CCCCC3)cc1)C(=O)C2(C)C | inactive | 
C=CCCCCCCCCCCCC | inactive | 
O=C(CCN1CCN(CCO)CC1)N1c2ccccc2Sc2ccc(C(F)(F)F)cc21 | inactive | 
